Rows were chosen to be rich in hits. Some 19% of all compounds tested hit in one or more screens of this group.
KB-3-1 tox: KB-3-1 parental cell cytotoxicity. KB-3-1 viability, CellTiter-Glo ATP luminescence, 72 h. Potency, µM (top dose mostly 46.1 µM), hits mostly cytotoxic. 400,000 compounds, 1.4% hits. AID 1347075; also: nearly all actives have a fitted effect of over 60% in size
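Cells are dispensed, compounds pinned in, plates held at 37 °C for 72 h, then CellTiter-Glo is added and luminescence read after 10 minutes. Cell line: parental KB-3-1 in phenol-red-free DMEM, 10% FBS.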
DT40 TDP1 CPT: DT40-hTDP1 cell growth loss with CPT. chicken DT40 Tdp1-/-;hTDP1 cells + 20 nM CPT, ATP luminescence, 48 h. Potency, µM (top dose mostly 46.2 µM), usual class: inhibitors. 420,000 compounds, 12% hits. AID 686979; also: nearly all actives have a fitted effect of over 55% in size
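Cell growth measured by CellTiter-Glo luminescence after a minimum 48 h, 37 C compound exposure with 20 nM CPT in Tdp1-knockout DT40 cells stably expressing hTDP1, seeded 400/well; qHTS titration format.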
HT1080 IDH1KD tx: toxicity to HT-1080 IDH1 knockdown cells (counter line) | Potency, µM (series often up to 46.1 µM), actives largely listed as cytotoxic | HT-1080 IDH1 knockdown viability, ATP luminescence, 48 h | 360,000 compounds, 2% hits
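Using the IDH1-knockdown HT-1080 line run in the same batch and compound series as the NT line, viability after 48 h at 37 °C was determined by CellTiter-Glo luminescence and expressed as % activity.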
TDP1 cell noCPT: qHTS for Inhibitors of human tyrosyl-DNA phosphodiesterase 1 (TDP1): qHTS in cells in absence of CPT. DT40 Tdp1-/- hTDP1 cells, no CPT, ATP luminescence, 48 h. Potency, µM (top dose mostly 46.2 µM), hits mostly inhibitors. 420,000 compounds, 15% hits; also: nearly all actives have a fitted effect of over 55% in size
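Camptothecin absent (DMSO only). Human TDP1-complemented DT40 knockout cells, 400 cells/well, 37 °C for minimum 48 hr; ATP measured via CellTiter-Glo, 30 min dark incubation, luminescence.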
HT1080NT lethal: kills 2HG-producing HT-1080-NT fibrosarcoma cells; HT-1080-NT fibrosarcoma viability, CellTiter-Glo ATP luminescence, 48 h; Potency, µM (titrated, usually from 46.1 µM), hits mostly cytotoxic; 360,000 compounds, 1.6% hits;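 also: NT is the 2HG producing partner of a matched IDH1 knockdown line; nearly all actives have a fitted effect of over 55% in size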
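HT-1080-NT; 750 cells/well; 5% FBS RPMI; 48 h compound, 37 degrees C; CellTiter-Glo luminescence; curve fitting and curve-class assignment.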
KB-V1 MDR tox: KB-V1 MDR subline cytotoxicity | KB-V1 MDR cells viability, CellTiter-Glo, 72 h | Potency, µM (series often up to 46.1 µM), actives largely listed as cytotoxic | 400,000 compounds, 3.4% hits | AID 1347076; also: nearly all actives have a fitted effect of over 60% in size
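KB-V1 cells (P-gp-expressing MDR subline of KB-3-1) in phenol-red-free DMEM with 10% FBS were exposed to library compounds over a concentration series for 72 h at 37 degrees C. Viability read by CellTiter-Glo luminescence; concentration-effect curves fitted after normalization.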
Each line names hits and unclear results; the compound was inactive in the other large screens. Calls follow the shape of the dose curve; as a rule, active = well fitted curve in the direction sought with a large enough effect; inconclusive = small, poorly fitted or top-dose-only effect, or another doubt; inactive = no such curve, though single readings can be large; an effect the other way counts as inactive or inconclusive.

Cc1cccc(N(C(=O)c2snc(C(N)=O)c2N)C(C(=O)NCc2ccccc2)c2ccncc2)c1 (centres undefined)	KB-3-1 tox 18µM, HT1080 IDH1KD tx inconclusive, TDP1 cell noCPT inconclusive, HT1080NT lethal 18µM
CC(=O)Nc1ccc(S(=O)(=O)N(C)c2ccc(OCC(=O)Nc3ccccc3C(C)=O)cc2)cc1	DT40 TDP1 CPT 18µM, TDP1 cell noCPT 21µM, KB-V1 MDR tox inconclusive
Cc1ccc(NC(=O)c2cccc(N3C(=O)C4C5CCC(C5)C4C3=O)c2)c(C)c1 (centres undefined)	DT40 TDP1 CPT inconclusive, TDP1 cell noCPT inconclusive, KB-V1 MDR tox 4.1µM
O=C(OCCN=C1NS(=O)(=O)c2ccccc21)c1ccccc1F	none
CCCC(=O)Nc1ccc(C(N)=O)cc1	none
CCOC(=O)N1CCN(c2c(N3CC=C(c4ccccc4)CC3)c(=O)c2=O)CC1	DT40 TDP1 CPT 21µM, TDP1 cell noCPT 16µM
NC(=O)c1ccccc1NC(=O)CCn1c(=S)oc2ccccc21	DT40 TDP1 CPT inconclusive, TDP1 cell noCPT inconclusive
COc1ccc(NS(=O)(=O)c2ccc3nc(COc4ccc5ccccc5c4)[nH]c3c2)cc1	KB-3-1 tox inconclusive, DT40 TDP1 CPT 18µM, HT1080 IDH1KD tx inconclusive, TDP1 cell noCPT inconclusive, HT1080NT lethal inconclusive
O=C(Nc1ccccc1)N(Cc1cccs1)C1CCCC1	DT40 TDP1 CPT inconclusive, TDP1 cell noCPT inconclusive, KB-V1 MDR tox inconclusive
O=C(CN1C(=O)/C(=C/c2ccccc2F)SC1=S)NC1C=CS(=O)(=O)C1 (centres undefined)	KB-V1 MDR tox inconclusive
O=C1c2ccc(-c3ccc(F)cc3OCc3ccccc3)cc2S(=O)(=O)c2cccc(C(=O)N3CCCC3)c21	KB-3-1 tox inconclusive, DT40 TDP1 CPT 13µM, TDP1 cell noCPT 15µM
CS(=O)(=O)N(CCCC(=O)N1CCCCCC1)c1cccc(Cl)c1	KB-V1 MDR tox inconclusive
COc1ccc(Br)cc1CNC(=O)CCSCc1ccc(Cl)cc1	DT40 TDP1 CPT inconclusive, TDP1 cell noCPT 26µM (no result: KB-3-1 tox, HT1080 IDH1KD tx, HT1080NT lethal, KB-V1 MDR tox)
CC1CCc2c(sc(NC(=O)CN3CCN(C(=O)c4ccco4)CC3)c2C#N)C1 (centres undefined)	DT40 TDP1 CPT 18.4µM, TDP1 cell noCPT 25.9µM
CC1(C(=O)NCCC#N)CCN1C(=O)c1ccccc1CCc1ccccc1 (centres undefined)	DT40 TDP1 CPT inconclusive, HT1080NT lethal inconclusive
Cc1ccc(-c2cc3nc(C)cc(NCc4ccco4)n3n2)cc1	HT1080NT lethal inconclusive, KB-V1 MDR tox 14.6µM
Cn1nc(C(C)(C)C)cc1NC(=O)C1(C)CCN1C(=O)Cc1ccc(-c2ccccc2)cc1 (centres undefined)	DT40 TDP1 CPT 15µM, HT1080 IDH1KD tx inconclusive, TDP1 cell noCPT 18µM, HT1080NT lethal inconclusive
COc1ccc(NC(=O)c2ccc(-c3ccccc3C(F)(F)F)o2)cc1	DT40 TDP1 CPT inconclusive, TDP1 cell noCPT 16µM
Cc1ccc2c(c1)N(C(=O)N1CCC(C(=O)NCc3ccco3)CC1)CC(C)O2 (centres undefined)	DT40 TDP1 CPT inconclusive, TDP1 cell noCPT inconclusive (no result: HT1080 IDH1KD tx, HT1080NT lethal)
O=[N+]([O-])c1cnc2ccccc2c1	none
Cn1c(=O)c2cc(NC(=S)NC3CC3)ccc2n1C/C=C/c1ccccc1	none
CCC1CN(CCNC(=O)c2ccc3c(c2)OCCO3)Cc2cc(OC)ccc2O1 (centres undefined)	none (no result: KB-3-1 tox, HT1080 IDH1KD tx, HT1080NT lethal, KB-V1 MDR tox)
Cc1cccn2c(=O)c3cc(C(=O)NCCc4ccccc4)c(=N)n(Cc4ccco4)c3nc12	DT40 TDP1 CPT 20.6µM, HT1080 IDH1KD tx 5.17µM, TDP1 cell noCPT 10.3µM, HT1080NT lethal 6.51µM, KB-V1 MDR tox inconclusive
COc1ccc(OC)c(C(Cc2ccnc3ccccc23)Cc2ccnc3ccccc23)c1	DT40 TDP1 CPT 12.6µM, TDP1 cell noCPT 12.6µM (no result: HT1080 IDH1KD tx, HT1080NT lethal)
CO[C@H]1O[C@H](C)[C@@H](O)C[C@H]1NC(=O)OCc1ccccc1	none
CCc1cc(C(=O)OC)c(NC(=O)CN2CCN(C(=O)c3ccco3)CC2)s1	DT40 TDP1 CPT inconclusive, TDP1 cell noCPT inconclusive
O=C(N/N=C/c1cn(-c2ccccc2)nc1-c1ccc2c(c1)OCCO2)c1ccncc1	none
